Rows were chosen to be rich in hits. Some 8.1% of all compounds tested hit in one or more screens of this group.
NOMO-1 viab: STK33 inhibitor candidate reducing NOMO-1 cell viability. NOMO-1 AML viability, CellTiter-Glo luminescence, 72 h. inhibition, % (test concentration not listed). 37,000 compounds, 7.5% hits; in the data active = inhibition above about 80%; inconclusive = no clear call, values can overlap the other calls
Shh pathway inh: blocks Sonic Hedgehog signaling. Shh-LIGHT2 Gli-luciferase reporter, 30 h. inhibition, % (test concentration not listed). 22,000 compounds, 2.1% hits;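 active = mean inhibition across valid replicates above about 65%, limit read from the data; inconclusive = mean under the limit, yet half or more replicates past it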;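 also: pathway switched on by Shh-conditioned medium diluted 1 in 25 in low serum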
MITF inh: MITF inhibition; TRPM1 promoter luciferase, luminescence, 24 h; inhibition, % (concentration not given with the values); 37,000 compounds, 0.28% hits; AID 2240; in the data active = inhibition above about 85%; inconclusive = no clear call, values can overlap the other calls; inactive = below about 68%;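 also: human melanocyte line stably carrying TRPM1 promoter luciferase reporter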
An asterisk follows results filed as active; u = inconclusive; x = no result shown.

SMILES | NOMO-1 viab | Shh pathway inh | MITF inh
CC(=O)C(C#N)C(=O)Nc1ccc(OC(F)(F)F)cc1 (centres undefined) | 41.2 | -17.3 | 23.0
C[C@@H]1CN([C@H](C)CO)C(=O)c2cc(NC(=O)Nc3ccc4c(c3)OCO4)ccc2O[C@H]1CN(C)Cc1ccc(C(F)(F)F)cc1 | 37.5 | x | 6.8
C=C(CC[C@@H](C)[C@H]1CCC2(C)C3=C(C[C@H](O)[C@]12C)[C@@]1(C)CC[C@@H](OC(=O)CC(=O)O)C(C)(C)C1CC3)[C@@H](C)C(=O)O (some centres undefined) | x | 20.9 | x
O=C(CCCN1C(=O)c2ccccc2C1=O)Nc1ccc(Cl)c(Cl)c1 | -3.6 | x | -16.6
CC1=CC(C)C2(COC(=O)Nc3ccccc3)COC(c3cccnc3)C1C2C (centres undefined) | 104.7* | 91.9* | 53.0
O=C(CCN1C(=O)C2C3C=CC(C3)C2C1=O)Oc1cccc2cccnc12 (centres undefined) | 113.3* | x | 9.1
COc1cc(C2c3c(cc(OC)c(O)c3OC)CC(CO)C2CO[C@@H]2O[C@H](CO)[C@@H](O)[C@H](O)[C@H]2O)cc(OC)c1O (some centres undefined) | -7.2 | -16.2 | 16.6
COc1ccc(NC(=O)Nc2cccc3c2O[C@@H](CN(C)S(=O)(=O)c2cn(C)cn2)[C@@H](C)CN([C@@H](C)CO)C3=O)cc1 | 0.9 | -14.9 | 0.1
CN1CCc2cc(Cl)c(O)cc2[C@@H](c2ccccc2)C1 | 13.0 | 16.9 | -1.0
C[C@@H]1CN([C@@H](C)CO)C(=O)Cc2cc(NS(=O)(=O)c3ccc(F)cc3)ccc2O[C@@H]1CN(C)Cc1ccc(-c2ccccc2)cc1 | u | -7.9 | 22.9
Cc1nnc(Nc2ccc(OCC(=O)N3CCN(c4ccccc4)CC3)cc2)c2ccccc12 | 88.2* | x | 29.3
C[C@@H]1CN([C@@H](C)CO)C(=O)Cc2cc(NC(=O)Cc3ccccc3)ccc2O[C@@H]1CN(C)Cc1ccc(C(=O)Nc2ccccc2N)cc1 | 95.8* | x | 11.8
O=C(c1cccs1)N1CCCn2c(SCc3ccccc3)nnc21 | 9.1 | -8.9 | -17.2
C[C@H](CO)N1C[C@H](C)[C@H](CN(C)Cc2ccc3c(c2)OCO3)Oc2ccc(NC(=O)NC3CCCCC3)cc2C1=O | 93.6* | x | 3.7
CC(C)(C)c1ccc2cc(C#N)c(C#N)cc2c1 | 140.3* | -22.9 | 5.3
O=C(CSc1n[nH]c(-c2ccc(Cl)cc2)n1)Nc1ccccc1Cl | 44.1 | x | -9.9
COc1ccc(-c2nc3cc(NC(=O)COc4ccc([N+](=O)[O-])cc4)ccc3o2)cc1Cl | 22.4 | x | 36.6
C[C@@H]1CN([C@@H](C)CO)C(=O)c2cc(NS(=O)(=O)c3ccc(F)cc3)ccc2O[C@H]1CN(C)Cc1ccc(C(=O)Nc2ccccc2N)cc1 | u | x | 2.1
O=P1(N2CCN(c3ccc(Cl)cc3)CC2)COc2ccccc2OC1 | 13.4 | 13.8 | 26.1
C[C@@H]1CN([C@@H](C)CO)C(=O)c2cc(NC(=O)Nc3ccc(F)cc3)ccc2O[C@@H]1CN(C)Cc1ccc(Cl)c(Cl)c1 | 113.1* | 84.7* | 73.8
C[C@@H]1CN([C@@H](C)CO)C(=O)c2cccc(NC(=O)NC3CCCCC3)c2O[C@@H]1CN(C)Cc1ccc(Oc2ccccc2)cc1 | 85.4* | 42.7 | 5.2
CC(C)NC(=O)N(C)C[C@@H]1Oc2ccc(NC(=O)Nc3ccc4c(c3)OCO4)cc2C(=O)N([C@@H](C)CO)C[C@H]1C | -3.1 | -9.3 | -1.6
COc1ccc(CN(C)C[C@@H]2Oc3c(NC(=O)Nc4ccc(OC)cc4)cccc3C(=O)N([C@H](C)CO)C[C@@H]2C)cc1 | 4.8 | -38.6 | -1.8
C/C=C/C1=C(Cl)C(=O)[C@@H](O)[C@@]1(O)C(=O)OC | 107.5* | 47.6 | 23.2
C[C@H]1CN([C@@H](C)CO)C(=O)c2cc(NS(=O)(=O)c3ccc(Cl)cc3)ccc2O[C@@H]1CN(C)Cc1ccc(C(F)(F)F)cc1 | 110.7* | 7.7 | 4.5
SMILES | NOMO-1 viab | Shh pathway inh | MITF inh
Cc1oc2cc(OC(C)C)ccc2c(=O)c1-c1ccc2c(c1)OCCO2 | -11.6 | -14.3 | -21.0
Oc1ccc(/C=N/c2nccs2)cc1 | -4.2 | -1.7 | -16.9
CCn1c(SCC(=O)Nc2ccc(F)cc2)nnc1-c1ccc(Cl)cc1Cl | 32.4 | x | 56.7
COc1ccc(NC(=O)Nc2ccc3c(c2)CC(=O)N([C@H](C)CO)C[C@@H](C)[C@H](CN(C)Cc2ccc(C(=O)O)cc2)O3)cc1 | 25.1 | u | -12.2
C[C@@H]1CN([C@H](C)CO)C(=O)c2cccc(NC(=O)c3cnccn3)c2O[C@H]1CN(C)Cc1ccc(Oc2ccccc2)cc1 | 25.6 | -10.8 | 0.0
C[C@@H]1CN([C@@H](C)CO)C(=O)c2cccc(NC(=O)c3nc4ccccc4s3)c2O[C@@H]1CN(C)Cc1ccc(C(F)(F)F)cc1 | 98.7* | -15.9 | 8.3
Cc1ccc(S(=O)(=O)N(C)C[C@@H]2Oc3c(NC(=O)Nc4ccc(F)cc4)cccc3C(=O)N([C@H](C)CO)C[C@@H]2C)cc1 | 82.2* | 116.6* | 54.6
COc1ccc(C(=O)CSc2n[nH]c(-c3ccccc3)n2)cc1[N+](=O)[O-] | 8.2 | x | -12.6
N#Cc1cnc2c(C(N)=O)cnn2c1N | 5.9 | 3.5 | 4.9
CS(=O)(=O)N(CC(=O)Nc1ccc(I)cc1)c1ccc(Cl)c(Cl)c1 | 89.8* | x | u
CCOC(=O)CC(c1ccccc1)S(=O)(=O)O (centres undefined) | 6.9 | x | -4.9
C[C@H](CO)N1C[C@H](C)[C@H](CN(C)Cc2ccc(C(=O)Nc3ccccc3N)cc2)Oc2c(NC(=O)Nc3ccc(F)cc3)cccc2C1=O | 97.1* | x | 4.1
c1cncc(C2OCC3(CO2)COC(c2cccnc2)OC3)c1 (centres undefined) | -25.3 | -20.6 | -6.7
COc1ccc(N(CC(=O)Nc2ccc(Br)c(Cl)c2)S(C)(=O)=O)cc1Cl | 29.3 | x | 6.9
C[C@@H]1CN([C@H](C)CO)C(=O)Cc2cc(NC(=O)C3CC3)ccc2O[C@H]1CN(C)Cc1ccc(Oc2ccccc2)cc1 | 23.0 | -4.5 | 7.8
COc1ccc(S(=O)(=O)Nc2ccc3c(c2)C(=O)N([C@H](C)CO)C[C@@H](C)[C@H](CN(C)Cc2ccc(Oc4ccccc4)cc2)O3)cc1 | 105.2* | -0.3 | 36.8
O=C(NC(NCc1ccccn1)(C(F)(F)F)C(F)(F)F)c1cccnc1 | 8.1 | 46.1 | -25.8
C[C@@H]1CN([C@H](C)CO)C(=O)Cc2cc(NC(=O)C3CCCCC3)ccc2O[C@@H]1CN(C)S(=O)(=O)c1ccccc1 | 11.9 | -38.8 | -6.1
Cc1ccc(C)c(NC(=O)CSc2nc(-c3ccccc3)cc(C(F)(F)F)n2)c1 | 27.3 | x | -2.2
O=C(CSc1nc2ccccc2[nH]1)Nc1ccc2c(c1)oc1ccccc12 | 31.7 | x | 0.6
COc1ccc(S(=O)(=O)Nc2ccc3c(c2)C(=O)N([C@H](C)CO)C[C@H](C)[C@@H](CN(C)Cc2ccc(Oc4ccccc4)cc2)O3)cc1 | 66.3 | 36.8 | 6.0

Screening data as filed in PubChem.
